In the library only some 19% were active in any assay of this set; here they are far more common.
DT40 TDP1 no CPT: qHTS for Inhibitors of human tyrosyl-DNA phosphodiesterase 1 (TDP1): qHTS in cells in absence of CPT; 420,000 tested, 15% active; Potency, µM (doses to about 46.2 µM), for inactives: top-dose activity change, negative = growth inhibition, actives largely listed as inhibitors; DT40 Tdp1-/- hTDP1 cells, no CPT, ATP luminescence, 48 h; note: potency is the fitted concentration of half-maximal effect; nearly all actives have a fitted effect of over 55% in size
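Readout: luminescence from CellTiter-Glo after 30 min in the dark at RT. Cells: DT40 Tdp1-/- with stable hTDP1, 400/well. Exposure: compounds alone, ≥48 hr, 37 °C.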
IL1B secr inh: blocks inflammasome-driven IL-1 beta release; THP-1 LPS/ATP IL-1B secretion, AlphaLISA, 16 h; active compounds read low; AID 743279; 360,000 tested, 4.7% active; activity change, % at 57.5 µM; in the data active = activity change below about -50%; inconclusive = mostly about -30% to -49%
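THP-1 cells pretreated 1 hr with compounds (up to 57.5 uM final), then stimulated with LPS (250 ng/mL final) plus ATP (1.25 mM final); secreted IL-1B measured by AlphaLISA after 16 hr, decreased signal indicating inhibition.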
uPA generation: cell surface uPA generation inhibition | cell surface uPA generation assay, qHTS | Potency, µM (titrated, usually from 38.3 µM), inactives show at the highest dose activity change, negative = inhibition, usual class: inhibitors | 330,000 tested, 0.31% active | AID 540303; active = well fitted inhibition curve with a large enough effect; inconclusive = small, poorly fitted or top-dose-only effect; inactive = no such curve, though single readings can be large or run the other way; tested in mouse RAW 264.7 cells; note: potency is the fitted concentration of half-maximal effect; nearly all actives have a fitted effect of over 55% in size
DT40 TDP1 CPT: growth inhibition of DT40 Tdp1-/-;hTDP1 cells with camptothecin (screen for TDP1 inhibitors) | 420,000 tested, 12% active | chicken DT40 Tdp1-/-;hTDP1 cells + 20 nM CPT, ATP luminescence, 48 h | Potency, µM (highest dose often 46.2 µM), for inactives: at the top dose activity change, negative = growth inhibition, actives largely listed as inhibitors; note: potency is the fitted concentration of half-maximal effect; nearly all actives have a fitted effect of over 55% in size
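Chicken DT40 Tdp1-/- cells stably complemented with human TDP1 were seeded at 400 cells/well in medium containing 20 nM camptothecin, exposed to pin-transferred compounds, and grown at 37 °C for at least 48 hr. Viability was read as ATP luminescence.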
HT1080 IDH1KD tx: toxicity to HT-1080 IDH1 knockdown cells (counter line); HT-1080 IDH1 knockdown viability, ATP luminescence, 48 h; Potency, µM (doses to about 46.1 µM), for the others: top-dose activity, negative = toxicity, most hits filed as cytotoxic; 360,000 tested, 2% active; AID 686971;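 note: potency is the fitted concentration of half-maximal effect; 0% = DMSO wells and -100% = cell-free medium wells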
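CellTiter-Glo luminescence after 48 h compound exposure at 37 degrees C of IDH1-knockdown HT-1080 cells in 5% FBS RPMI. %Activity scaled between DMSO wells and cell-free media wells, with curves fitted and assigned curve classes.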
HT1080NT lethal: kills 2HG-producing HT-1080-NT fibrosarcoma cells; 360,000 tested, 1.6% active; Potency, µM (top dose mostly 46.1 µM), for the others: top-dose activity, negative = less viability, usual class: cytotoxic; HT-1080-NT fibrosarcoma viability, CellTiter-Glo ATP luminescence, 48 h;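 note: NT is the 2HG producing partner of a matched IDH1 knockdown line; potency is the fitted concentration of half-maximal effect; 0% = DMSO-treated cells and -100% = media-only wells without cells; nearly all actives have a fitted effect of over 55% in size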
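Read-out is CellTiter-Glo luminescence after 10 minutes at room temperature, following 48 hours' compound treatment of HT-1080-NT cells (750 cells/well, RPMI, 5% FBS, 37 degrees C).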
Active calls of the source: *; i = inactive; ? = inconclusive; . = no result shown. Unless noted, calls come from the whole dose curve; as a rule, active = well fitted curve in the direction sought with a large enough effect; inconclusive = small, poorly fitted or top-dose-only effect, or another doubt; inactive = no such curve, though single readings can be large; an effect the other way counts as inactive or inconclusive. Unless noted, % is set by controls: 0 for no effect and ±100 for the full control effect.

SMILES	DT40 TDP1 no CPT	IL1B secr inh	uPA generation	DT40 TDP1 CPT	HT1080 IDH1KD tx	HT1080NT lethal
CC(C)n1nc(C(=O)OCC(=O)NCCc2ccc(S(N)(=O)=O)cc2)c2ccccc2c1=O	21.8%	10.7	?	-1.1%	4.5%	5.3%
COc1nc(-c2ccncc2)nc2ccccc12	-18.5%	-29.9	-4.4%	-5.2%	-22.7%	-21.2%
O=C(CCS(=O)(=O)c1ccccc1)Nc1nc(-c2cccs2)cs1	20.6µM*	-74.1*	?	?	-16.4%	-10.0%
Cc1ccc(C(NC(=O)N2CCCCC2)=C(Cl)Cl)cc1F	-34.3%	-70.6*	?	13µM*	0.5%	-4.9%
CCOC(=O)c1cccc(NC(=O)c2ncoc2-c2ccco2)c1	-27.9%	.	.	-25.4%	.	.
C=CCNC(=O)Cn1nnc(-c2ccc(-c3ccc(OC)cc3)cc2)n1	0.6%	-27.9	-5.4%	0.2%	0.5%	-1.3%
COc1cccc(Cn2c(=O)c(-c3cn(C)c4ccccc34)nc3cnc(N4CCOCC4)nc32)c1	-8.4%	.	.	-12.7%	.	.
O=C1NCC(Nc2ccc(Br)cc2)C(=O)N1 (stereo not drawn)	-9.3%	-1.6	2.1%	12.2%	5.3%	0.1%
CC(=O)c1ccc(NC(=O)c2ccc(-c3nc(COc4ccc(C)cc4)c(C)o3)cc2)cc1	-8.2%	.	.	-4.6%	.	.
O=[N+]([O-])c1cccc(S(=O)(=O)N2CCCCC2c2cccnc2)c1 (stereo not drawn)	?	3.8	-1.3%	20.6µM*	-5.1%	4.6%
COc1ccc(-c2noc(CNC(=O)CCCN3C(=O)[C@H]4CC=CC[C@H]4C3=O)n2)cc1	-3.2%	-13.2	-2.4%	-24.0%	-6.2%	-8.1%
N#C/C(=C\c1cccn1-c1ccccc1)C(=O)NC1CCCCC1	?	1.3	7.0%	?	13.1%	5.8%
CCSc1ncc(Cl)c(C(=O)Nc2nnc(CC)s2)n1	-9.3%	.	.	-20.9%	.	.
Cc1cc(C)c(NC(=O)c2cc(CN3CCOCC3)on2)c(C)c1	0.2%	.	.	-2.2%	.	.
CCOC(=O)C1CCCN(C2=NC(=O)/C(=C/c3ccc(OC)c(OC)c3)S2)C1 (stereo not drawn)	9.2µM*	17.2	-1.5%	?	-2.1%	8.1%
Cc1ccc(C(=O)/C=C/c2ccccc2[N+](=O)[O-])cc1	18.4µM*	-57.2*	-7.5%	?	?	?
CCCCc1ccc(S(=O)(=O)N/N=C(/C)c2ccncc2)cc1	?	i	-5.9%	16.4µM*	5.5%	?
CN1C(=S)N(c2cccnc2)C(=O)/C1=C\c1ccc(C(C)(C)C)cc1	14.6µM*	-6.6	?	16.4µM*	?	?
Cc1ccc(S(=O)(=O)NCCc2cc3ccc(C)c(C)c3[nH]c2=O)cc1	18.4µM*	2.7	0.3%	?	-3.1%	3.1%
CSc1ccccc1C(=O)N(CC1CCCO1)c1c(N)n(Cc2ccccc2)c(=O)[nH]c1=O (stereo not drawn)	-16.1%	22.4	1.0%	-0.2%	-0.3%	1.7%
Cc1oc2ccc(O)c(CN(C)C)c2c1C(=O)c1ccccc1	?	-19.3	2.9%	?	-1.7%	-3.3%
Cc1c(Cl)cccc1-c1ccc(C(=O)N2CCN(c3ccc([N+](=O)[O-])cc3)CC2)o1	25.9µM*	-29.7	-6.1%	?	15.3%	21.4%
O=C1CC(c2cccs2)c2ccc3ccccc3c2N1 (stereo not drawn)	-21.7%	52.1	-1.4%	?	?	?
COC(=O)C[C@@H]1C[C@@H]2c3cc(NS(=O)(=O)c4ccccc4)ccc3O[C@@H]2[C@@H](CO)O1	?	10.3	.	?	12.2%	3.3%
O=C1[C@H]2[C@@H](c3ccc(F)cc3)N3C(=O)N(c4cccc(Cl)c4)C(=O)[C@@]3(Cc3ccc(Cl)cc3)[C@H]2C(=O)N1C1CCCCC1	?	-22.9	-7.8%	16.4µM*	-7.3%	-4.6%
SMILES	DT40 TDP1 no CPT	IL1B secr inh	uPA generation	DT40 TDP1 CPT	HT1080 IDH1KD tx	HT1080NT lethal
COCCCNC(=O)c1cccc(OC)c1OC	-10.1%	10.6	0.0%	-6.9%	13.6%	11.7%
CCOC(=O)c1cc(C)n(CC2CCC(C(=O)Nc3cccc(Cl)c3)CC2)c1C (stereo not drawn)	16.4µM*	.	.	?	.	.
O=C(NCCC1CCCCN1S(=O)(=O)c1ccc(F)cc1)C(=O)NCc1cccnc1 (stereo not drawn)	-13.1%	-10.0	2.4%	-14.3%	12.2%	9.1%
CCN1CCN(C(=O)c2ccc3c(c2)N(Cc2ccccc2)C(=O)c2ccccc2S3(=O)=O)CC1	-23.6%	38.5	-13.5%	-7.9%	6.6%	17.7%
CC(C)c1nn2c(=O)cc(COC(=O)c3ccc(NC(=O)C4CCCCC4)cc3)nc2s1	20.6µM*	.	.	?	.	.
CSc1cccc(N2CC(C(=O)N3CCN(S(=O)(=O)c4ccccc4Cl)CC3)CC2=O)c1 (stereo not drawn)	23.1µM*	-23.4	3.2%	?	-11.3%	2.0%
O=Cc1ccc(OCc2cn(CC(=O)c3ccc(O)cc3)nn2)cc1	13.4%	13.7	12.8%	5.1%	-0.6%	-10.7%
CC(C)[C@H](NC(=O)c1cc2cc(Cl)ccc2n1C)C(=O)N[C@@H](C(=O)O)c1ccccc1	14.2%	13.1	2.4%	-2.4%	0.1%	-4.4%
COc1ccc(OC)c(NC(=O)c2cc3c(=O)n4cccc(C)c4nc3n2C)c1	9.2µM*	.	.	10.3µM*	.	.
CCOC(=O)/C(C#N)=C1/C(=O)N(Cc2ccccc2)c2ccccc21	5.17µM*	-11.9	-6.2%	7.31µM*	-13.8%	-3.5%
OC(c1cc(-c2ccc(Cl)cc2)nc2ccccc12)C1CCCCN1 (stereo not drawn)	25.9µM*	-78.2*	-7.7%	23.1µM*	-7.5%	?
Cc1ccc(S(=O)(=O)/C(=C/Cl)NC(=O)c2ccccc2)cc1	14.6µM*	-72.9*	-17.5%	18.4µM*	20.6µM*	?
N#Cc1ccc(-c2nc3ccccc3nc2-c2ccccc2)cc1C#N	18.4µM*	0.4	0.6%	?	17.9%	10.3%
